The values below come from PubChem BioAssay AID504706 (National Center for Advancing Translational Sciences (NCATS), 2011).

The whole screen tested about 320,000 compounds, of which about 200 (0.062%) were called active. Roughly 6% stayed inconclusive and do not appear here. Calls come from the whole dose curve; as a rule, active = well fitted activation curve with a large enough effect; inconclusive = small, poorly fitted or top-dose-only effect; inactive = no such curve, though single readings can be large or run the other way. For the sample, actives were picked, then their nearest neighbours and some compounds at random.
Potency is the fitted concentration of half-maximal effect.

The test in a line: qHTS assay for re-activators of p53 using a Luc reporter. For activity change, positive = activation: % of control where 0% means no effect. Note: nearly all actives have a fitted effect of over 45% in size. The note with it: H1299 p53-A138V BP100-luciferase reporter, luminescence, 24 h; series mostly up to 92.2 µM; activity change, positive = activation: at the top concentration. From the text: The p53 tumor suppressor plays a key role in suppression of tumorigenesis and in human carcinogenesis. It is frequently found inactivated in human cancers, mainly by point mutation. These point mutations are found in a wide variety of human cancers and a majority of them affect the DNA binding domain of the protein. The point mutations either alter native p53 conformation or abolish DNA contact. Additionally, cancer cells with p53 mutations are more resistant to chemo-radiation therapies. In order to find activators to reactivate this important protein, a cell-based screen for p53-dependent luciferase-reporter expression was developed. A p53-null H1299 lung cancer cell line was stably co-transfected with a temperature sensitive p53 mutant, p53-A138V, and a p53-responsive BP100-luciferase reporter. This cell model has previously been characterized in a gene chip profiling experiment for p53 activation. By lowering the culture temperature from 37 deg C (mutant p53 conformation) to 32 deg C (w.t. p53 conformation), a 30-60 fold increase in activation of luciferase activity is observed. At assay temperate, 37 deg C, basal reporter expression is very low and after the addition of detection reagent, a luminescent read-out is carried out. NIH Chemical Genomics Center [NCGC] NIH Molecular Libraries Probe Production Centers Network [MLPCN] MLPCN Grant: DA031088-01A1 Assay Provider (PI): Yi Sung, University of Michigan at Ann Arbor
5ul of 1000 cells per well are dispensed in all wells except column 4, into white solid-bottom TC-treated Kalypsys plates. The cells are kept in Opti-MEM and supplemented with 10% FBS and dispensed using a Multidrop (Thermo). Then using the Kalypsys pin-tool, 23nl of compounds are pinned. The compounds are starting concentration at 10mM, with 1:5 dilution, 4 points, and the control compound nocodazole is pinned in column 1 at 25mM, 1:3 dilution, in duplicate, 25mM nocodazole is pinned in column 2. Please note, all concentrations are working concentrations. 5ul of 1pM purified luciferase enzyme is dispensed using the Kalypsys dispenser in column 4. Plates are incubated for 24 hrs at 37 deg C, 5% CO2, and 95% humidity. Then 4ul of the detection reagent Amplite (ABD Bioquest) is added using the Kalypsys dispenser. Plates are incubated for 10 min at ambient room temperature and are then read on the ViewLux (Perkin Elmer) using a clear filter for a luminescent read-out.
A general note: qHTS replaces the single test concentration by a dilution series.
As to `O=C1NC(Cc2ccc(O)cc2)c2nc3ccc(Cl)cc3c(=O)n2-c2ccccc21` (configuration not stated), the “activity change, positive = activation” value is 3.93% (inactive). Take `CCCCC[C@@H]1C=C(C(=O)O)[C@H](c2ccc(C#N)cc2)N1S(=O)(=O)c1ccc(C)cc1`: the “activity change, positive = activation” value is -8.31% (inactive). Still for that read-out and setting: for `O=C1CCC/C=C/C[C@@H](CC(=O)N(CCO)Cc2ccccc2)C(=O)NC[C@H](c2ccccc2)O1` the value was 0.64% (inactive); for `Cc1cc(C(C)(C)C)n2nc(C)c(-c3ccccc3)c2n1`, 1.98% (inactive); for `CC(=NNC(=O)c1ccc2nc[nH]c2c1)c1ccc(Br)cc1`, 5.89% (inactive).

In the case of `COc1ccc(-c2nc3cc(C)ccn3c2NC2CCCCC2)cc1SC1CCCCC1`, the “activity change, positive = activation” value is 3.29% (inactive). Regarding `Cc1ccc(CNC(=O)Cn2cnc3c(NCc4ccccc4)ncnc32)o1`, the “activity change, positive = activation” value was -1.49% (inactive).

In the case of `Cc1cc(NC(=O)CSCC(=O)NC(C)c2ccccc2)no1` (configuration not stated), the “activity change, positive = activation” value is -1.81% (inactive). Regarding `CC1Sc2ccc(C(=O)NCc3ccccc3Cl)cc2NC1=O` (configuration not stated), the “activity change, positive = activation” value is 0.128% (inactive). With `COc1cc(S(=O)(=O)N2CCN(C(=O)C3CC3)CC2)ccc1NC(C)=O`, the “activity change, positive = activation” value is -5.44% (inactive). Same read-out and setting: under `C=CC[C@@H](CC(=O)N[C@H](CO)Cc1ccccc1)C(=O)N[C@H](C)COC(=O)[C@@H](CC=C)Cc1ccc(F)cc1` stands 3.98% (inactive); under `COc1ccccc1N(CC(=O)Nc1ccc(C)cc1Cl)S(=O)(=O)c1cccs1`, -6.31% (inactive). As to `COc1ccc(-c2nn(-c3ccccc3)cc2/C=N/Nc2ccccn2)cc1OC`, the “activity change, positive = activation” value was 0.301% (inactive). In the case of `C=CCC[C@@H](Cc1ccc(F)cc1)C(=O)OC[C@@H](C)NC(=O)[C@H](CC=C)CC(=O)N(CCO)Cc1ccccc1`, the “activity change, positive = activation” value was -7.01% (inactive). Regarding `CC(C)CC1NC(=O)c2cc(Cl)ccc2-n2c1nc1ccccc1c2=O` (configuration not stated), the “activity change, positive = activation” value was -4.01% (inactive).

On to `COc1ccc(C(C(O)C(=O)c2c[nH]c3ccccc23)N2CCN(c3ccccc3)CC2)cc1` (configuration not stated), for which the “activity change, positive = activation” value is -0.0809% (inactive). On the same count and under the same terms, for `CCOC(=O)C1CCN(C(=O)CN2C(=O)NC(C)(c3ccc4cc(OC)ccc4c3)C2=O)CC1` (configuration not stated) the value was -3.98% (inactive); for `O=C(C[C@H]1C[C@H](C(=O)N2CCOCC2)[C@@]2(CCC3CCCC3)c3[nH]c4ccc(Cl)cc4c3CCN2C1=O)NCc1ccco1`, -4.21% (inactive).

For the molecule `CC(=O)Nc1ccc(/C=C/C(=O)c2ccccc2)cc1`, the Potency was 15.8 µM (active). On to `C#CCOCCOCCOCCNc1nc(N2CCN(C(=O)[C@H](CCCN=C(N)N)n3cc(C(N)[C@@H](C)CC)nn3)CC2)nc(N2CCN(C(=O)[C@H](CO)n3cc([C@@H](N)C(C)C)nn3)CC2)n1` (some centres not stated), for which the “activity change, positive = activation” value was 0.362% (inactive). For `Cc1cc(N)n2nc(-c3ccc(C(C)(C)C)cc3)cc2n1`, the Potency is 11.2 µM (active). For the molecule `Cc1ccc(C)c(S(=O)(=O)N2CCN(c3ncnc4sccc34)CC2)c1`, the “activity change, positive = activation” value was -8.28% (inactive). On to `Oc1ccc(/C=N/Nc2ccc(C(F)(F)F)cn2)cc1O`, for which the “activity change, positive = activation” value is 18.2% (inactive).

For the molecule `O=C(Nc1cccc(S(=O)(=O)N2CCCCC2)c1)c1cncc(Br)c1`, the “activity change, positive = activation” value was 0.992% (inactive). Regarding `COc1cc(/C=C/C(=O)Nc2ccc(OC)c(S(=O)(=O)N3CCOCC3)c2)ccc1OCC#N`, the “activity change, positive = activation” value is -10.6% (inactive). With `Oc1ccc(Br)cc1/C=N/Nc1ccccn1`, the Potency was 28.2 µM (active). In the case of `CC[C@]12c3[nH]c4ccc(OC)cc4c3CCN1C(=O)C(CC(=O)NCCN1CCOCC1)C[C@@H]2C(=O)N1CCN(C(=O)C2CC2)CC1` (some centres not stated), the “activity change, positive = activation” value was 2.11% (inactive). For the molecule `CC[C@]1(C(=O)OC)[C@H]2C(=O)N(C)C(=O)[C@H]2[C@H]2CN(C)C(=NCc3ccccc3)N21`, the “activity change, positive = activation” value is -0.397% (inactive). As to `Cc1nn(-c2ccccc2)c(Cl)c1C(=O)Nc1ccccc1`, the “activity change, positive = activation” value was 10% (inactive). As for `CC(C)n1cnc2c(NCc3ccccc3)cc(N[C@@H](CO)Cc3ccccc3)cc21`, the “activity change, positive = activation” value was -14.8% (inactive). With `CC1CCCN(c2ccc(C(=O)NCCc3ccccc3)cn2)C1` (configuration not stated), the Potency was 35.5 µM (active).

Take `CC[C@]12c3[nH]c4cc(CCC(=O)N(C)C)ccc4c3CCN1C(=O)[C@@H](CC(=O)NCc1ccco1)C[C@@H]2C(=O)N1CCN(C(=O)c2ccco2)CC1`: the “activity change, positive = activation” value was -0.895% (inactive). Consider `O=C(NOCc1ccccc1)c1cccc([N+](=O)[O-])c1`, for which the “activity change, positive = activation” value is 24.5% (inactive). Regarding `C=CCC[C@H](Cc1ccc(F)cc1)C(=O)OC[C@@H](NC(=O)[C@@H](CC=C)CC(=O)N[C@H](CO)Cc1ccccc1)C(C)(C)C`, the “activity change, positive = activation” value was -0.891% (inactive). With `O=C(NCC#CCSc1nnc(-c2cccc3ccccc23)o1)c1cccs1`, the “activity change, positive = activation” value was 4.19% (inactive).

On to `O=C(Cn1cc(C(F)(F)F)ccc1=O)Nc1ccc2c(c1)OCCO2`, for which the “activity change, positive = activation” value is -1.81% (inactive). Consider `Cc1nn(-c2ccccc2)c(C)c1/C=C/C(=O)OC(C)C(N)=O` (configuration not stated), for which the “activity change, positive = activation” value is 8.78% (inactive).

For the molecule `CC(=O)c1ccc(NC(=O)CSc2nc3ccccc3c(=O)n2CCCN2CCOCC2)cc1`, the “activity change, positive = activation” value was -10.6% (inactive). `Cc1onc(-c2ccccc2)c1C(=O)N1CCN(S(=O)(=O)c2ccccc2C(F)(F)F)CC1`: the “activity change, positive = activation” value is 14.4% (inactive). For the molecule `COc1cc(OC)c(C(=O)NNC(=O)c2ccccc2-n2cccc2)cc1OC`, the “activity change, positive = activation” value is -0.521% (inactive). For the molecule `COc1ccc(-c2noc(CCC(=O)N3CCN(c4cccc(C)c4)CC3)n2)cc1`, the “activity change, positive = activation” value was -6.14% (inactive). On to `COC(=O)[C@]1(C)N[C@H](CN(C)C(=O)c2ccc(C(C)(C)C)cc2)[C@@H]2C(=O)N(C)C(=O)[C@@H]21`, for which the “activity change, positive = activation” value was 0.555% (inactive).
